Data taken from PubChem BioAssay (NCI).
About 83,000 compounds went through this panel and 20% of them were active in at least one assay; those are over-represented in the sample as a whole.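 Assay: single dose, 48 h. Readout: percent growth (0 = no net growth; negative = cell death). Active: <10.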 Calls of active or inactive are those of the source.

Legend:
Assay in all cases: NCI-60 one-dose screen, 48 h (100 = growth as untreated, 0 = no growth, -100 = all killed)
Settings in all cases: 10 µM unless noted
[1] = test system: NCI/ADR-RES ovarian
[2] = test system: T-47D breast
[3] = test system: BT-549 breast
[4] = test system: MDA-MB-435 melanoma
[5] = test system: HCT-116 colon
[6] = test system: HCC-2998 colon
[7] = test system: KM12 colon
[8] = test system: MCF7 breast
[9] = test system: SW-620 colon

Measured: growth

CO[C@H]1CC[C@@]2(C)C(=CC[C@@H]3[C@@H]2CC[C@]2(C)C(=O)C(=O)C[C@@H]32)C1
inactive: [1] 104% | [2] 97.1% | [3] 106% | [4] 112% | [5] 97% | [6] 109% | [7] 111%

CC(=O)/C=C/c1ccc2c(c1)OCO2
inactive: [1] 113% | [2] 107% | [3] 100% | [4] 85.7% | [8] 101% | [5] 99.3% | [6] 109% | [7] 109%

[Cl][Hg][n]1c(-c2ccco2)nc2ccccc21
inactive: [1] 98.6% | [2] 94.6% | [3] 99.2% | [4] 95.7% | [8] 74.9% | [5] 99.7% | [6] 116% | [7] 97.8%

CC[C@H](C)[C@H](NC(=O)[C@H]1CCCCN1C)C(=O)N(C)[C@H](CCc1nc(C(=O)N[C@@H](Cc2ccccc2)C[C@H](C)C(=O)OC)cs1)C(C)C
active: [3] -8.87% | [5] 1.83%
inactive: [1] 29.2% | [2] 59.3% | [9] 28% | [8] 20.5% | [6] 20.7% | [7] 15.8%

C[N+](C)(C)Cc1cc(Cl)ccc1O
inactive: [1] 104% | [2] 99.4% | [3] 91.9% | [4] 106% | [8] 104% | [5] 106% | [6] 104% | [7] 108%

CCC1CC(O)c2c(O)c3c(c(O)c2C1O)C(=O)c1cccc(O)c1C3=O (stereo not given) (tested in a mixture with another compound)
active: [1] -55.4% | [2] -14.1% | [3] -68.1% | [4] -90.3% | [8] -51% | [5] -39.8% | [7] -38.4%

COc1cc(NC(C)CCCNC2CN3CCC2CC3)c2ncccc2c1 (stereo not given)
active: [8] 0.157%
inactive: [1] 96.9% | [2] 69.9% | [3] 86% | [4] 94.3% | [5] 66.4% | [6] 75.4% | [7] 85.5%

Cc1sc2c(c1C)C(c1ccc(Cl)cc1)=N[C@@H](CC(=O)OC(C)(C)C)c1nnc(C)n1-2
inactive: [1] 34.2% | [2] 51.9% | [3] 58.5% | [4] 30% | [8] 19.1% | [5] 31% | [6] 19.1% | [7] 40.7%

c1ccc(COc2ccc3[nH]cc(CCN(Cc4ccccc4)Cc4ccccc4)c3c2)cc1
inactive: [1] 91.4% | [2] 62.9% | [3] 103% | [4] 102% | [8] 79.3% | [5] 60.3% | [6] 99.7% | [7] 88%

Clc1ccc(COC(Cn2ccnc2)c2ccc(Cl)cc2Cl)cc1 (stereo not given)
inactive: [1] 23.3% | [2] 48.3% | [3] 55.9% | [4] 27.5% | [8] 57.9% | [5] 33.6% | [6] 64.2% | [7] 29.1%

CC(C)(C)C(=O)OCOP(=O)(NCc1ccccc1)C1CCCN(O)C1=O (stereo not given)
inactive: [1] 13.5% | [2] 23.3% | [3] 28% | [4] 39.4% | [8] 19.3% | [6] 24.7%
active: [5] 7% | [7] -7.5%

O=C1C2CCC1C(N1CCCC1)CC2 (stereo not given)
inactive: [1] 102% | [2] 106% | [3] 98% | [4] 96.8% | [8] 94.7% | [5] 102% | [6] 106% | [7] 101%

N#CCCNc1ccccc1
inactive: [1] 108% | [2] 111% | [3] 108% | [9] 103% | [8] 103% | [5] 108% | [6] 106% | [7] 113%

COc1ccc(/C=C\c2cc(OC)c(OC)c(OC)c2)cc1OCC(=O)Nc1nc2ccc(OC(F)(F)F)cc2s1
inactive: [2] 22.4% | [3] 58.7% | [8] 24.3% | [5] 19.5% | [7] 19.2%
active: [1] -7.34% | [4] -30.2%

CC[C@@H]1[C@@H](C)O[C@@](O)([C@@H](C)[C@H](O)[C@H](C)[C@H]2OC(=O)/C=C/C=C/[C@H](C)[C@@H]([C@@H](C)[C@@H](O)[C@H](C)[C@@]3(O)C[C@@H](O[C@H]4C[C@@H](O)[C@H](O)C(C)O4)[C@H](CC)[C@@H](C)O3)OC(=O)/C=C/C=C/[C@@H]2C)C[C@H]1O[C@@H]1C[C@@H](O)[C@H](O)C(C)O1 (stereo not given in full)
active: [1] -64.3% | [2] -63% | [3] -90.5% | [4] -97% | [8] -69.2% | [5] -81.2% | [6] -74.7% | [7] -94.7%

Nc1ccc(-c2nc3cc(F)ccc3[se]2)cc1F
active: [8] 5.06%
inactive: [1] 91.5% | [2] 14.6% | [3] 67.8% | [4] 97.7% | [5] 58.9% | [6] 30.9% | [7] 54%

CCOP(=O)(Cc1ccc(C#N)cc1)OCC
inactive: [1] 108% | [2] 101% | [3] 109% | [4] 114% | [8] 88.6% | [5] 84.5% | [6] 110% | [7] 107%

CN1C(=O)C23CC4(C56CC78SSC(CO)(C(=O)N7C5Nc5ccccc56)N(C)C8=O)c5ccccc5NC4N2C(=O)C1(CO)SS3 (stereo not given)
active: [1] -23.4% | [2] -92.4% | [3] -99.1% | [4] -87% | [8] -68.1% | [6] -94.2% | [7] -82.9%

CC[C@H](NC(=O)[C@H]1CCCCN1C)C(=O)N(C)[C@H](C[C@@H](OC(C)=O)c1nc(C(=O)N[C@@H](Cc2ccccc2)C[C@H](C)C(=O)O)cs1)C(C)C
active: [1] 9.47% | [3] -15.6% | [4] -36.5% | [5] 0.18% | [6] 8.05% | [7] 7.87%
inactive: [2] 51.3% | [8] 16.9%

CC(=O)[C@H]1CC[C@H]2[C@@H]3CC[C@H]4C[C@H](N)CC[C@]4(C)[C@H]3CC[C@]12C
inactive: [1] 89.4% | [2] 91% | [3] 70.5% | [4] 65.1% | [8] 70.6% | [5] 40.6% | [6] 92.8% | [7] 80.2%

C[C@@H]1C[C@@]2(C)[C@@H](CC[C@@H]3[C@@H]2CC[C@]2(C)C(=O)CC[C@@H]32)CC1=O
inactive: [1] 102% | [2] 98.9% | [3] 112% | [4] 90% | [8] 99.9% | [5] 69.3% | [6] 109% | [7] 115%

CC1(C)N=C(N)N=C(N)N1c1ccc(OCCCNC(=O)Nc2ccc(S(=O)(=O)F)cc2)c(Cl)c1
inactive: [1] 115% | [2] 52.4% | [3] 60.9% | [4] 31.5% | [8] 18.4% | [5] 14.8% | [6] 15.3% | [7] 22%

C=C1C(=O)O[C@H]2[C@H]1CC/C(COC(=O)C(=O)c1cn(Cc3ccccc3)c3ccccc13)=C\CC[C@@]1(C)O[C@@H]21
active: [1] -1.18% | [2] -7.91% | [3] -77.4% | [9] -84.8% | [8] -68.7% | [5] -81.5% | [6] -85.4% | [7] -89.7%

COC(=O)[C@@H](C)C[C@H](Cc1ccccc1)NC(=O)c1csc([C@@H](C[C@H](C(C)C)N(C)C(=O)C2(NC(=O)[C@H]3CCCCN3C)CC2)OC(C)=O)n1
active: [5] 0.459% | [6] -2.95% | [7] 5.25%
inactive: [1] 61.8% | [2] 51.5% | [3] 12.8% | [9] 22.2% | [8] 18.9%

O=C([O][Hg][CH2]C1COCC([CH2][Hg][O]C(=O)c2ccccc2)O1)c1ccccc1 (stereo not given)
inactive: [1] 106% | [2] 11.4% | [3] 97.4% | [4] 90.2% | [8] 20.9% | [6] 114% | [7] 102%

O=C(NCCN1CC1)C(=O)NCCN1CC1
inactive: [1] 79.5% | [2] 88.2% | [3] 88.7% | [4] 106% | [8] 65.8% | [5] 87.9% | [6] 89.1% | [7] 97.8%

CCCCCCCCC(CO)NCCc1ccccc1 (stereo not given)
inactive: [1] 112% | [2] 96% | [3] 114% | [9] 96.2% | [8] 103% | [5] 78.8% | [6] 111% | [7] 99.9%

Cc1cc(N(CCCl)CCCl)ccc1/C=N\NC(=O)c1ccncc1
inactive: [1] 80.5% | [2] 54.4% | [3] 75.1% | [4] 89.1% | [8] 62% | [5] 78.8% | [6] 107% | [7] 95.6%

O=C(c1ccccc1O)c1[nH]c(Cl)c(Cl)c1-n1c(C(=O)c2ccccc2O)cc(Cl)c1Cl
inactive: [6] 15.3%
active: [1] -3.31% | [2] -10.1% | [3] -5.5% | [9] 7.86% | [8] 1.43% | [5] 0.716% | [7] -19.3%

Fc1ccc2c(c1)c(-c1nc(-c3c[nH]c4ncccc34)cs1)cn2CCCCN1CCCCC1
inactive: [3] 75.7%
active: [1] -64.1% | [2] -68.8% | [9] -73.7% | [8] -75.3% | [5] -97.9% | [6] -19% | [7] -66.9%
